# Measured values reported in PubChem BioAssay (NCI).
# This is part of a sample that, as a whole, favours compounds with a hit. Of some 83,000 tested, about 20% had one in any assay.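 Plates (96-well) were seeded with cells, treated with compound at one concentration, and incubated for 48 hours before percent growth was determined.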 A number with no mark means an inactive call. Activity calls are given as the source filed them. How the source made its calls: active means growth percent below 10; inactive means the rest.
# What was measured:
# Assay in all cases: NCI-60 one-dose screen, 48 h (100 = growth as untreated, 0 = no growth, -100 = all killed)
# Details in all cases: 10 µM unless noted
# T-47D breast = system: T-47D breast
# BT-549 breast = system: BT-549 breast
# MDA-MB-435 melanoma = system: MDA-MB-435 melanoma
# SW-620 colon = system: SW-620 colon
# MCF7 breast = system: MCF7 breast
# HCC-2998 colon = system: HCC-2998 colon
# KM12 colon = system: KM12 colon
# MDA-MB-468 breast = system: MDA-MB-468 breast
# HCT-116 colon = system: HCT-116 colon
SMILES,growth (T-47D breast),growth (BT-549 breast),growth (MDA-MB-435 melanoma),growth (SW-620 colon),growth (MCF7 breast),growth (HCC-2998 colon),growth (KM12 colon),growth (MDA-MB-468 breast),growth (HCT-116 colon)
COC(=O)C[C@](O)(CCCC(C)(C)O)C(=O)O[C@H]1C(OC)=C[C@@]23CCCN2CCc2cc4c(cc2[C@@H]13)OCO4,-7.62% (active),-29.9% (active),-26.8% (active),-22.2% (active),-17.7% (active),-61.3% (active),-15.6% (active),-36.6% (active),–
O=c1oc2ccc(Br)cc2cc1C1=CSc2nc3sc4c(c3c(=O)n2N=C1)CCCC4,76.9%,95.4%,95.1%,108%,–,125%,97.6%,104%,96.4%
C=C1CC[C@@H]2[C@]3(C)COC(c4ccccc4)O[C@@H]3CC[C@@]2(C)[C@@H]1C/C=C1/C(=O)OCC1OC(C)=O (stereo partly specified),-45.1% (active),-93.5% (active),-29.3% (active),-49.1% (active),-56.7% (active),-76.2% (active),-9.91% (active),-89.8% (active),–
O=C(COc1ccc(NC(=O)Nc2ccc(Cl)c(Cl)c2)cc1)N=Nc1c(O)[nH]c2ccc([N+](=O)[O-])cc12,66%,50%,59.5%,15.9%,30.6%,82.6%,42.2%,32.6%,–
COc1ccc2[nH]c(=O)c(CSc3nccc(-c4ccc(OC)c(OC)c4)n3)cc2c1,-2.81% (active),-43.8% (active),11.4%,44.5%,–,26.3%,32.2%,-12.3% (active),8.21% (active)
CC(=O)Oc1ccc(/C=C/C(=O)N[C@@H](Cc2ccccc2)C(O)C(=O)NCc2ccccc2)cc1OC(C)=O (stereo partly specified),90.9%,81.6%,71.7%,93.2%,81.9%,96.3%,86.3%,78.1%,–
CN(C)c1nc(NCCNS(=O)(=O)c2ccc(C(=O)/C=C/c3ccc(F)cc3)cc2)nc(Nc2ccc(F)cc2)n1,-42.1% (active),-88.7% (active),-92.6% (active),-95.3% (active),-82.8% (active),-95.9% (active),-93.6% (active),-82.8% (active),–
C=C1CC[C@@H]2[C@]3(C)COC(c4cn[nH]c4-c4cccc(Br)c4)O[C@@H]3CC[C@@]2(C)[C@@H]1C/C=C1/C(=O)OCC1O (stereo partly specified),-6.99% (active),-94.2% (active),-50.2% (active),-81.1% (active),–,-100% (active),-67.1% (active),–,-95.9% (active)
COc1ccc(-c2nc(SC(C)C)nc(NCCc3c[nH]c4ccccc34)c2C#N)cc1,6.31% (active),63%,53.4%,32.9%,–,32.5%,25.5%,30.1%,7.04% (active)
CCCCSc1nc(NCCc2c[nH]c3ccccc23)c(C#N)c(-c2ccc(OC)cc2)n1,30.7%,99.4%,72.2%,52.8%,–,49.2%,36.2%,51.1%,21.4%
COc1ccc2c(c1)c(-c1cc3nc(-c4cn(C)c5ncc(Br)cc45)cc(N)n3n1)cn2C,-60.3% (active),-78.5% (active),-67.3% (active),-64.1% (active),–,-94.3% (active),-61% (active),–,-100% (active)
CCOC(=O)C1=C(N)N(c2ccccc2)C2=C(C(=O)CC(C)(C)C2)C1c1ccccc1Cl (stereo unspecified),52%,78.6%,73.1%,74.6%,56.5%,85.6%,58.4%,50.2%,–
CC12CC[C@@H]3[C@]4(C)COC(c5cn[nH]c5-c5cccc(Br)c5)O[C@@H]4CC[C@@]3(C)[C@@H]1CC(C1=CCOC1=O)O2 (stereo partly specified),17.7%,-3.03% (active),36.1%,48.5%,–,35.6%,13.5%,–,15.3%
CN1C(=O)/C(=C/c2ccc(C(=O)Nc3ncc(Cc4ccc(Cl)cc4Cl)s3)cc2)SC1=S,23.9%,31.6%,-4.21% (active),45.1%,30.6%,40.4%,15.5%,-9.37% (active),–
Cc1occc1C(=O)NN1C(=O)/C(=C/C=C/c2ccc([N+](=O)[O-])o2)SC1=S,-15.9% (active),-91% (active),-66.2% (active),-43.2% (active),-33% (active),-75% (active),-66.2% (active),-52.3% (active),–
O=C(/C=C/Nc1ccc2oc(=O)ccc2c1)c1cc2cc(Br)ccc2oc1=O,94.4%,87.9%,103%,105%,–,113%,111%,98.9%,101%
O=c1[nH]c2ccccc2cc1CSc1cccc(Nc2nccc(-c3ccc4ccccc4c3)n2)c1,60.9%,85.4%,87.9%,105%,–,97.3%,95.9%,–,79.7%
C#CCOc1cc(N(CC)CC)ccc1C(C(=O)NC(C)(C)C)N(C(=O)C1CCc2cc(F)ccc2O1)c1ccc(Br)cc1 (stereo unspecified),71.3%,75%,69.9%,77.9%,–,100%,60.4%,61.2%,35.6%
CN(C)CCn1c2ccccc2c2nc3cc(C(F)(F)F)ccc3nc21,59.4%,62.2%,40.3%,22.5%,–,41.6%,42.9%,35.3%,16.8%
C=C1CC[C@@H]2[C@]3(C)COC(c4cn[nH]c4-c4cccc(Cl)c4)O[C@@H]3CC[C@@]2(C)[C@@H]1C/C=C1/C(=O)OCC1O (stereo partly specified),-2.68% (active),-92.4% (active),-32.5% (active),-57.6% (active),–,-91.2% (active),-25.2% (active),-84.3% (active),-91.6% (active)
Cc1cccc(-c2nc(Nc3cccc(S(N)(=O)=O)c3)c3ccccc3n2)c1,36.4%,88.6%,46.4%,67.6%,–,-1.53% (active),11.6%,38.6%,-5.73% (active)
C=C1CC[C@@H]2[C@]3(C)COC(c4cn[nH]c4-c4ccc(F)cc4)O[C@@H]3CC[C@@]2(C)[C@@H]1C/C=C1/C(=O)OCC1O (stereo partly specified),11.6%,-93.4% (active),-62.2% (active),-60.7% (active),–,-95.3% (active),-44.3% (active),-82.4% (active),-88.9% (active)
COc1ccc(N2N=C(c3ccc4c(c3)OCO4)CC2c2cccc(NC(=O)CCCNS(=O)(=O)c3ccc(F)cc3)c2)cc1 (stereo unspecified),53%,97.3%,63.2%,86.2%,42.2%,60.1%,41.3%,35.5%,–
Nc1nc(-c2ccccc2)c(N=Nc2ccc(Cl)cc2[N+](=O)[O-])s1,61.2%,92.6%,105%,102%,60.3%,102%,102%,89.7%,–
CN(C)c1ccnc(CNCCSC2(c3ccc(C(F)(F)F)cc3)c3ccccc3CCc3ccccc32)c1,-55.8% (active),-15.2% (active),-80.6% (active),-66% (active),–,-91.6% (active),-66.3% (active),-87.6% (active),-82.5% (active)
COc1c(F)ccc(C(=O)Nc2ccc3nc(NC(=O)C4CCCN(S(=O)(=O)c5ccc(Br)s5)C4)sc3c2)c1F (stereo unspecified),53.1%,75.5%,84.1%,100%,–,98.7%,75%,83.7%,65.4%
Cc1ccc(-c2nc(C#N)c(S(=O)(=O)N3CCN(S(=O)(=O)c4ccc(Cl)cc4)CC3)o2)cc1,92.1%,99.8%,94.8%,109%,75.8%,106%,109%,61.9%,–
COc1cc2c(c(OC)c1OC)C(=O)CC(c1cccc(NC(=O)c3cccc(NC(=O)[C@H](C)NC(=O)OC(C)(C)C)c3)c1)O2 (stereo partly specified),19.8%,36.9%,65.6%,86.9%,39.3%,105%,41.2%,58.1%,–
CC(=O)OC[C@@]1(C)C2CC[C@]3(C)C(CC=C4C5CC(C)(C)CC[C@]5(C(=O)Nc5ccc(C)cc5)CC[C@]43C)[C@@]2(C)C[C@@H](OC(C)=O)[C@@H]1OC(C)=O (stereo partly specified),17.5%,51.3%,48.8%,40.5%,25.6%,44.8%,51.9%,8.22% (active),–
COc1ccc(/C=C/c2nc3ccccc3c(=O)n2CC(=O)Nc2ccc(Cl)cc2)cc1,66.5%,63.6%,90.5%,73.9%,–,116%,61.3%,98%,35.4%
